Test results published in PubChem BioAssay (NCI).
About 83,000 compounds went through this panel and 20% of them were active in at least one assay; those are over-represented in the sample as a whole.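 Cells were grown in 96-well plates and exposed to the test compound at a single concentration for 48 hours; results are reported as percent growth, with values below 10 considered active.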 Active and inactive are the calls of the source.

test system: NCI-H522 lung; experiment: NCI-60 one-dose screen, 48 h (100 = growth as untreated, 0 = no growth, -100 = all killed); conditions: 10 µM

Q: For `O=C1c2ccccc2CCC1(Br)Br`, which growth is on record?
A: Its growth is -70.8% (active).

Q: Which growth does the source give for `O=C(CNS(=O)(=O)Cc1ccccc1)NNc1ccccc1` here?
A: The growth was 41% (inactive).

Q: How did the growth turn out when `COc1ccc(N)c2c1C(=O)c1ccccc1C2=O` was run?
A: Its growth is 88.6% (inactive).

Q: For `Cc1cc(C)c(N2C(=O)CC(Sc3ccccc3N)C2=O)c(C)c1` (stereo not given), which growth is on record?
A: The growth was 78.8% (inactive).

Q: With `CCC(=O)Oc1ccc(/C=N/NC(N)=S)nc1` as the compound, how does the growth read?
A: Its growth is 39.4% (inactive).

Q: How did the growth turn out when `ClCCn1c(CCl)nc2ccc(Cl)cc21` was run?
A: The growth was -73.2% (active).

Q: With `Cc1cc(Cl)ccc1NC(=O)/C(Cl)=C1/Sc2ccccc2NC1=O` as the compound, how does the growth read?
A: The growth was 104% (inactive).

Q: For `CCOC(=O)[C@]1(Br)CC[C@@]1(Br)C(=O)OCC`, which growth is on record?
A: The growth was -6.96% (active).

Q: `COc1ccc2c(c1)[nH]c1c(/C=C/c3ccccc3)nccc12` was tested. Which growth did it give?
A: Its growth is 40.3% (inactive).

Q: How did the growth turn out when `N#C/C(=C/N1C(=O)/C(=C/c2ccc([N+](=O)[O-])cc2)SC1=S)c1nc2ccccc2s1` was run?
A: The growth was 78.7% (inactive).

Q: Which growth does the source give for `NCc1c(O)ccc2ccccc12` here?
A: The growth was 95% (inactive).

Q: How did the growth turn out when `O=C1c2cccc3cc([N+](=O)[O-])cc(c23)C(=O)N1CCN1CCCC1` was run?
A: The growth was -54.1% (active).

Q: `Cc1cc(O)c2c(c1O)C(=O)C13C(=C2O)C(=O)C2C(O)C1C1C(O)C3C(=O)C3=C(O)c4c(O)cc(C)c(O)c4C(=O)C321` (stereo not given) was tested. Which growth did it give?
A: The growth was 5.74% (active).

Q: With `CC1CCC2(C(=O)O)CCC3(C)C(=CCC4C5(C)CC(O)C(O)C(C)(CO)C5C(O)CC43C)C2C1C` (stereo not given) as the compound, how does the growth read?
A: Its growth is 87.9% (inactive).

Q: `COc1ccc2oc(-c3ccc(Cl)cc3)c(N3CCN(C)CC3)c2c1` was tested. Which growth did it give?
A: Its growth is -78.2% (active).

Q: How did the growth turn out when `Cc1cc(N=C2C=CC(=[N+](C)C)C=C2)c(N)cc1N` was run?
A: Its growth is 77.7% (inactive).

Q: For `O=[N+]([O-])c1cc(S(=O)(=O)Nc2ccccc2)ccc1Cl`, which growth is on record?
A: The growth was 73.8% (inactive).

Q: Which growth does the source give for `O=c1[nH]cc(/C=N\Nc2ccccc2)c(=O)[nH]1` here?
A: Its growth is 19.7% (inactive).

Q: `O=C(NC(=S)Nc1ccccn1)c1ccccc1` was tested. Which growth did it give?
A: The growth was 82.1% (inactive).

test system: A549/ATCC NSCLC; experiment: as above; conditions: 10 µM

Q: With `O=C1c2ccccc2CCC1(Br)Br` as the compound, how does the growth read?
A: Its growth is 96% (inactive).

Q: How did the growth turn out when `O=C(CNS(=O)(=O)Cc1ccccc1)NNc1ccccc1` was run?
A: Its growth is 55.8% (inactive).

Q: `COc1ccc(N)c2c1C(=O)c1ccccc1C2=O` was tested. Which growth did it give?
A: Its growth is 96.7% (inactive).

Q: For `COc1cc(N)ccc1Nc1c2ccccc2nc2ccccc12`, which growth is on record?
A: Its growth is 40.8% (inactive).

Q: How did the growth turn out when `Cc1cc(C)c(N2C(=O)CC(Sc3ccccc3N)C2=O)c(C)c1` (stereo not given) was run?
A: Its growth is 74.8% (inactive).

Q: Which growth does the source give for `CCC(=O)Oc1ccc(/C=N/NC(N)=S)nc1` here?
A: Its growth is 98.8% (inactive).

Q: How did the growth turn out when `ClCCn1c(CCl)nc2ccc(Cl)cc21` was run?
A: The growth was -12.5% (active).

Q: Which growth does the source give for `Cc1cc(Cl)ccc1NC(=O)/C(Cl)=C1/Sc2ccccc2NC1=O` here?
A: The growth was 112% (inactive).

Q: For `COc1ccc2c(c1)[nH]c1c(/C=C/c3ccccc3)nccc12`, which growth is on record?
A: The growth was 87.3% (inactive).

Q: `N#C/C(=C/N1C(=O)/C(=C/c2ccc([N+](=O)[O-])cc2)SC1=S)c1nc2ccccc2s1` was tested. Which growth did it give?
A: Its growth is 91.4% (inactive).

Q: With `CN(C)CCNc1cccc2sc3ccc(O)cc3c(=O)c12` as the compound, how does the growth read?
A: Its growth is 17.3% (inactive).

Q: How did the growth turn out when `NCc1c(O)ccc2ccccc12` was run?
A: Its growth is 94.7% (inactive).

Q: With `O=C1c2cccc3cc([N+](=O)[O-])cc(c23)C(=O)N1CCN1CCCC1` as the compound, how does the growth read?
A: Its growth is -28.6% (active).

Q: `Cc1cc(O)c2c(c1O)C(=O)C13C(=C2O)C(=O)C2C(O)C1C1C(O)C3C(=O)C3=C(O)c4c(O)cc(C)c(O)c4C(=O)C321` (stereo not given) was tested. Which growth did it give?
A: Its growth is -11.4% (active).

Q: `CC1CCC2(C(=O)O)CCC3(C)C(=CCC4C5(C)CC(O)C(O)C(C)(CO)C5C(O)CC43C)C2C1C` (stereo not given) was tested. Which growth did it give?
A: Its growth is 27% (inactive).

Q: `COc1ccc2oc(-c3ccc(Cl)cc3)c(N3CCN(C)CC3)c2c1` was tested. Which growth did it give?
A: The growth was 39.6% (inactive).

Q: With `Cc1cc(N=C2C=CC(=[N+](C)C)C=C2)c(N)cc1N` as the compound, how does the growth read?
A: Its growth is 84.6% (inactive).

Q: Which growth does the source give for `O=[N+]([O-])c1cc(S(=O)(=O)Nc2ccccc2)ccc1Cl` here?
A: The growth was 91.6% (inactive).

Q: Which growth does the source give for `O=c1[nH]cc(/C=N\Nc2ccccc2)c(=O)[nH]1` here?
A: The growth was 29.4% (inactive).

Q: `O=C(NC(=S)Nc1ccccn1)c1ccccc1` was tested. Which growth did it give?
A: Its growth is 101% (inactive).

test system: 786-0 renal; experiment: as above; conditions: 10 µM

Q: Which growth does the source give for `O=C1c2ccccc2CCC1(Br)Br` here?
A: The growth was 14.8% (inactive).

Q: For `O=C(CNS(=O)(=O)Cc1ccccc1)NNc1ccccc1`, which growth is on record?
A: The growth was 76.6% (inactive).

Q: How did the growth turn out when `COc1ccc(N)c2c1C(=O)c1ccccc1C2=O` was run?
A: Its growth is 112% (inactive).

Q: `COc1cc(N)ccc1Nc1c2ccccc2nc2ccccc12` was tested. Which growth did it give?
A: The growth was 69.4% (inactive).

Q: With `Cc1cc(C)c(N2C(=O)CC(Sc3ccccc3N)C2=O)c(C)c1` (stereo not given) as the compound, how does the growth read?
A: Its growth is 112% (inactive).

Q: How did the growth turn out when `CCC(=O)Oc1ccc(/C=N/NC(N)=S)nc1` was run?
A: The growth was 23.6% (inactive).

Q: How did the growth turn out when `ClCCn1c(CCl)nc2ccc(Cl)cc21` was run?
A: Its growth is -59.9% (active).

Q: Which growth does the source give for `Cc1cc(Cl)ccc1NC(=O)/C(Cl)=C1/Sc2ccccc2NC1=O` here?
A: Its growth is 92.9% (inactive).

Q: For `CCOC(=O)[C@]1(Br)CC[C@@]1(Br)C(=O)OCC`, which growth is on record?
A: Its growth is 118% (inactive).

Q: How did the growth turn out when `COc1ccc2c(c1)[nH]c1c(/C=C/c3ccccc3)nccc12` was run?
A: The growth was 62.9% (inactive).

Q: Which growth does the source give for `N#C/C(=C/N1C(=O)/C(=C/c2ccc([N+](=O)[O-])cc2)SC1=S)c1nc2ccccc2s1` here?
A: The growth was 94.8% (inactive).

Q: How did the growth turn out when `CN(C)CCNc1cccc2sc3ccc(O)cc3c(=O)c12` was run?
A: Its growth is 63.3% (inactive).

Q: Which growth does the source give for `NCc1c(O)ccc2ccccc12` here?
A: Its growth is 103% (inactive).

Q: With `O=C1c2cccc3cc([N+](=O)[O-])cc(c23)C(=O)N1CCN1CCCC1` as the compound, how does the growth read?
A: The growth was -18.8% (active).

Q: How did the growth turn out when `Cc1cc(O)c2c(c1O)C(=O)C13C(=C2O)C(=O)C2C(O)C1C1C(O)C3C(=O)C3=C(O)c4c(O)cc(C)c(O)c4C(=O)C321` (stereo not given) was run?
A: The growth was -33.2% (active).

Q: Which growth does the source give for `CC1CCC2(C(=O)O)CCC3(C)C(=CCC4C5(C)CC(O)C(O)C(C)(CO)C5C(O)CC43C)C2C1C` (stereo not given) here?
A: Its growth is 110% (inactive).

Q: How did the growth turn out when `COc1ccc2oc(-c3ccc(Cl)cc3)c(N3CCN(C)CC3)c2c1` was run?
A: Its growth is 27.2% (inactive).

Q: How did the growth turn out when `Cc1cc(N=C2C=CC(=[N+](C)C)C=C2)c(N)cc1N` was run?
A: Its growth is 96% (inactive).

Q: `O=[N+]([O-])c1cc(S(=O)(=O)Nc2ccccc2)ccc1Cl` was tested. Which growth did it give?
A: The growth was 100% (inactive).

Q: How did the growth turn out when `O=c1[nH]cc(/C=N\Nc2ccccc2)c(=O)[nH]1` was run?
A: The growth was 79.6% (inactive).

Q: For `O=C(NC(=S)Nc1ccccn1)c1ccccc1`, which growth is on record?
A: The growth was 90.1% (inactive).
